Data: PubChem BioAssay AID2783 (National Center for Advancing Translational Sciences (NCATS), 2010)
Records with an inconclusive call do not appear. The source made the active and inactive calls. The call rests on the fitted dose curve; in most records, active means well fitted inhibition curve with a large enough effect in the polarisation, with a control signal flat (not every such curve was filed as active); inconclusive means small, poorly fitted or top-dose-only effect, or effect the other way, or a change in a side signal; inactive means no such curve, though single readings can be large or run the other way; the % refers to the polarisation. Where a SMILES comes first, the peptide text is derived from it. Bridges are numbered along the chain shown (N, C = ends). [ ]: non-standard residue; d: D form. The star is where a group is joined. ξ: configuration not given here. Octanoyl(6-Me) = CCC(C)CCCCC(=O)*; ξThr(3R) = C[C@@H](O)C(N)C(=O)O; dDab = NCC[C@@H](N)C(=O)O; Dab = NCC[CH](N)C(=O)O

These compounds were tested against Histone-lysine N-methyltransferase 2A (Homo sapiens) (UniProt Q03164) (assay: Confirmation of Inhibitors Targeting the Menin-MLL Interaction in MLL Related Leukemias: Competition With Fluorescein Labeled MLL-derived Peptide). Settings: Fluorescence polarization, fluorescein-MLL peptide displacement from menin.
Potency means the concentration at half of the fitted maximal effect.

Histone-lysine N-methyltransferase 2A (Homo sapiens), sequence (Q03164 whole entry, looked up): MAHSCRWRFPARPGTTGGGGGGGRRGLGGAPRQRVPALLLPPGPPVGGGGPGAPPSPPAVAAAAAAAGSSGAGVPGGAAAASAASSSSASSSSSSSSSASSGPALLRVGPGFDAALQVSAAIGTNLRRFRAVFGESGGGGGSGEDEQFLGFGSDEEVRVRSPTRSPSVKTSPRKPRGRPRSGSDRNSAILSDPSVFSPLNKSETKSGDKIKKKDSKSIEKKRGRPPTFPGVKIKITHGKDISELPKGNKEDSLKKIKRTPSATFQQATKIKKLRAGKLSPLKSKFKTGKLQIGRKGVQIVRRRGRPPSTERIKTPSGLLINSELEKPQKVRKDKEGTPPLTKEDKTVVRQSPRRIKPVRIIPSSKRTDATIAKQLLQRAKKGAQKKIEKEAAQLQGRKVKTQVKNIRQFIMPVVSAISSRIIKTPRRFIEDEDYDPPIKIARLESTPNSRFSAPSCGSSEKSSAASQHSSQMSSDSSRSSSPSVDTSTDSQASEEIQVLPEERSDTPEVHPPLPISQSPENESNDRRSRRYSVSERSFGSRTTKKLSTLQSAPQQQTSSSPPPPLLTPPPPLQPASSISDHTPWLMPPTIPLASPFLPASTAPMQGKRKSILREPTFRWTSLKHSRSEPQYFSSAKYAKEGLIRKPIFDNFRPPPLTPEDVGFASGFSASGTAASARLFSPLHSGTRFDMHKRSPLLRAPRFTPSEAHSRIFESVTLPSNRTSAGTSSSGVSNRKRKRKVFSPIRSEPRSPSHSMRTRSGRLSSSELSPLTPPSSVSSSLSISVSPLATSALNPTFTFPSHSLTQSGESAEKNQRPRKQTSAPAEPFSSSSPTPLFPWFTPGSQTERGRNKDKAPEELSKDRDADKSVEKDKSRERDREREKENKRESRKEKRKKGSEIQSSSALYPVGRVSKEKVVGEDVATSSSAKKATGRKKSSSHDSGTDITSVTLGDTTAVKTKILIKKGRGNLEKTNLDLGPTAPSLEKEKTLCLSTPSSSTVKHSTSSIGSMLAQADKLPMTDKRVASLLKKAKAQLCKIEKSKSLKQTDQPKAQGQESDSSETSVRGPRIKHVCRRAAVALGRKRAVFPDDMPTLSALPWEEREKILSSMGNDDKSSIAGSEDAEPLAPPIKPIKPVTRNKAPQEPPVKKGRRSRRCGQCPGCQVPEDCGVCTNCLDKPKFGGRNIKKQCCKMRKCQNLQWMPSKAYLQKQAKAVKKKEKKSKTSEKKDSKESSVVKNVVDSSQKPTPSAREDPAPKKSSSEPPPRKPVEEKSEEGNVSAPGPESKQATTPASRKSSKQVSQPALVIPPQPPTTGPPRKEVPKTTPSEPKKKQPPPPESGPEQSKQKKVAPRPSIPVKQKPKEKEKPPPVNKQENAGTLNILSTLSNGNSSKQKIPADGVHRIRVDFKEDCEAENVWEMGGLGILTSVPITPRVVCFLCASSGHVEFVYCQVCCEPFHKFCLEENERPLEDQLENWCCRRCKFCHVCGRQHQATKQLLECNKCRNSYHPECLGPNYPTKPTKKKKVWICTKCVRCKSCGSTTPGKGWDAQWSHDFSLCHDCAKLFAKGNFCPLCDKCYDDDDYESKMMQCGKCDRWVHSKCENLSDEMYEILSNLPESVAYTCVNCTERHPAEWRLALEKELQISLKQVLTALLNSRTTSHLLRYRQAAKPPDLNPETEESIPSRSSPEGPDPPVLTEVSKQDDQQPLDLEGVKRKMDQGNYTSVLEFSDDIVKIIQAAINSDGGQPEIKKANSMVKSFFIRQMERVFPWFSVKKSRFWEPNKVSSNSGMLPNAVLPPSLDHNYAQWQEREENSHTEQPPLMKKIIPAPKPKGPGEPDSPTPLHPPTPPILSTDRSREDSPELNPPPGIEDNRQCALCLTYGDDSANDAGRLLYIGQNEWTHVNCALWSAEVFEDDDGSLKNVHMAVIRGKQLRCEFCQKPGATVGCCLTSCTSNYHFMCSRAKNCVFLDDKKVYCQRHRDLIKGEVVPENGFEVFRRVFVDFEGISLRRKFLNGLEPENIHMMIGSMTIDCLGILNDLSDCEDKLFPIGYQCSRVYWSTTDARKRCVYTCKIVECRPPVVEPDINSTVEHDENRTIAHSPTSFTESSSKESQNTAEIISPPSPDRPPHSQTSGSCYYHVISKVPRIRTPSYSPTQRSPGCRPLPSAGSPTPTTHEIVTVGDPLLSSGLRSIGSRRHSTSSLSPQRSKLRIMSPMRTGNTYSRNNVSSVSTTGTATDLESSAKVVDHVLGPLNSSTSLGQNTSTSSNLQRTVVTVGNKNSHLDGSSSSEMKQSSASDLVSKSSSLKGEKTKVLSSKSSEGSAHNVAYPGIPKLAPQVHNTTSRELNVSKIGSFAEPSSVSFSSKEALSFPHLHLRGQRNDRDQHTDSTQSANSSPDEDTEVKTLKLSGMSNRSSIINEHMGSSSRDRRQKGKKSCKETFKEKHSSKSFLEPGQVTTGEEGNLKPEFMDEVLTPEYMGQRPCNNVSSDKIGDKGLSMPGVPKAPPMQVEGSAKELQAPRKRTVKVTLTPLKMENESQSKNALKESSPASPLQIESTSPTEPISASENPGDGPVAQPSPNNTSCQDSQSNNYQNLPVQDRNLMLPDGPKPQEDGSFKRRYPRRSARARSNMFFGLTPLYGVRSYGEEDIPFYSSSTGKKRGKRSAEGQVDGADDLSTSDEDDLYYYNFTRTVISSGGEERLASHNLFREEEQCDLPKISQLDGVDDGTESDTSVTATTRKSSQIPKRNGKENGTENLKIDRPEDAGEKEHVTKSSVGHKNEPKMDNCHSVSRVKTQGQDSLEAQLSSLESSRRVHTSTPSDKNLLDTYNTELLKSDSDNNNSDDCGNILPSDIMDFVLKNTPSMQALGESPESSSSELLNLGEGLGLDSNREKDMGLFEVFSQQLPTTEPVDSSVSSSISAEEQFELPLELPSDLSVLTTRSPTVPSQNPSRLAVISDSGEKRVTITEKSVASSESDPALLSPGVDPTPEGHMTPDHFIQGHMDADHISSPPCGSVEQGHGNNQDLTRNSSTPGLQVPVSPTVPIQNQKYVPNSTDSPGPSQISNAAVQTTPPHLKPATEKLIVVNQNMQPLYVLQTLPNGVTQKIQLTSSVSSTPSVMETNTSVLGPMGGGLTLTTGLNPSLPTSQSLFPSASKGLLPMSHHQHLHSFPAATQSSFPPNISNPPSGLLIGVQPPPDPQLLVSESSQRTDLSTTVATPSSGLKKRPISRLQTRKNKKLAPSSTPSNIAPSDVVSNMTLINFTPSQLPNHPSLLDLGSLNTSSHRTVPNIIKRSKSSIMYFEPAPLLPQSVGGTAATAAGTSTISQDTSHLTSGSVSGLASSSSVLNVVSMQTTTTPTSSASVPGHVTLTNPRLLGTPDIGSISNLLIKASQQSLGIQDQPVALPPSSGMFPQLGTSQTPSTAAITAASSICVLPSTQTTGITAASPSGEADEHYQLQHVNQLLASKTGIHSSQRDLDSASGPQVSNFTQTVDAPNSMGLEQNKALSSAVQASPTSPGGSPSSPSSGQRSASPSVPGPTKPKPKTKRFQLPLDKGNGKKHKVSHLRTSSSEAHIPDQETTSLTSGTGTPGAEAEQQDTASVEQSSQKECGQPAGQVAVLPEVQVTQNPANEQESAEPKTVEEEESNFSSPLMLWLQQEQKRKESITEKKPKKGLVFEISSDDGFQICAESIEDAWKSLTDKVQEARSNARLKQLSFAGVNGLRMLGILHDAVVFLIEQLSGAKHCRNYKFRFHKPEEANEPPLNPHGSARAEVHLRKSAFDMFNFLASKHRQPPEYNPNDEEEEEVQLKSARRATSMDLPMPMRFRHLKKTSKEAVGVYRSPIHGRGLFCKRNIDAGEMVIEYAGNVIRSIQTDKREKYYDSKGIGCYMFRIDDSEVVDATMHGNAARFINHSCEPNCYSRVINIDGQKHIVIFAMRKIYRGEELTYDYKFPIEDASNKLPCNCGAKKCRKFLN

Potency, active:
NC(=O)[C@@H]1CCCNc2c(I)cc([N+](=O)[O-])cc2C(=O)N[C@@H](CCCN=C(N)N)C(=O)N[C@@H](CCCN=C(N)N)C(=O)N1 251 µM
CCc1cc2c(N3CCN(C(=O)c4ccco4)CC3)ncnc2s1 63.1 µM
Cc1cc2c(N)cccc2nn1 141 µM
NC(=NCCCCCCN=C(N)/N=C(\N)Nc1ccc(Cl)cc1)/N=C(\N)Nc1ccc(Cl)cc1 141 µM
CCC(C)CCCCC(=O)NC(CCN)C(=O)NC(C(=O)NC(CCN)C(=O)NC1CCNC(=O)C(C(C)O)NC(=O)C(CCN)NC(=O)C(CCN)NC(=O)C(CC(C)C)NC(=O)C(Cc2ccccc2)NC(=O)C(CCN)NC1=O)C(C)O (configuration not stated) ({Octanoyl(6-Me)}-[Dab]T[Dab][Dab][Dab]FL[Dab][Dab]T; lactam 4-C; configuration not given here) 10 µM
Cc1sc2ncnc(NC3CCN(Cc4ccccc4)CC3)c2c1C 63.1 µM
COc1ccc(Cn2nnnc2C(c2ccc3ncccc3c2)N2CCN(C3CCCCC3)CC2)cc1 (configuration not stated) 200 µM
COc1ccccc1NS(=O)(=O)c1cc(N2Cc3ccccc3C2=N)ccc1N1CCOCC1 71 µM
CNC[C@H](CC1CCCCC1)NC[C@H](Cc1ccccc1)NCCC12CC3CC(CC(C3)C1)C2 79.4 µM
O=C(C[N+]12CC[N+](CC(=O)c3ccc(F)cc3)(CC1)CC2)c1ccc(F)cc1 79.4 µM
C[C@H](NC(=O)c1cc2c(cn1)[nH]c1ccccc12)C(=O)O 71 µM
CC1(C)CN=C(N2CCN(c3ncnc4sc5c(c34)CCCC5)CC2)S1 22.4 µM
CCOc1cc(CNCCc2ccc(S(N)(=O)=O)cc2)ccc1OCc1ccccc1 126 µM
CCCC[n+]1c2ccccc2cc2ccccc21 63.2 µM
N=C1c2ccccc2CN1c1ccc(N2CCOCC2)c(S(=O)(=O)Nc2ccc(Cl)cc2)c1 71 µM
CCC[n+]1c2ccccc2cc2ccccc21 63.2 µM
CCC(C)CCCCC(=O)N[C@@H](CCN)C(=O)N[C@H](C(=O)N[C@@H](CCN)C(=O)N[C@H]1CCNC(=O)C([C@@H](C)O)NC(=O)[C@@H](CCN)NC(=O)[C@H](CCN)NC(=O)[C@H](CC(C)C)NC(=O)[C@@H](CC(C)C)NC(=O)[C@H](CCN)NC1=O)[C@@H](C)O (stereo partly drawn) ({Octanoyl(6-Me)}-[Dab]T[Dab][Dab][Dab][dL]L[Dab][dDab][ξThr(3R)]; lactam 4-C) 12.6 µM
c1cc(CN2CCCNCCNCCCNCC2)ccc1CN1CCCNCCNCCCNCC1 31.6 µM
CCCC(c1nnnn1Cc1ccco1)N1CCN(C2CCCC2)CC1 (configuration not stated) 126 µM
CC(=O)NC1C(=O)N(CCN2CCOCC2)c2ccc(C)cc21 (configuration not stated) 79.6 µM
CCC(c1nnnn1Cc1ccc(F)cc1)N1CCN(C2CCCCC2)CC1 (configuration not stated) 126 µM
COC(=O)[C@H](C)NC(=O)c1cc2c(cn1)[nH]c1ccccc12 50.2 µM
